Compound activity from PubChem.
IDE exosite inh – exo-site inhibitors of human insulin-degrading enzyme | z-score at 20 µM | hit rate 6.3% among 17,000 | P14735 | purified IDE, FL-6b probe fluorescence polarization; active compounds read low;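 active = z-score of -3 or lower, meaning strong loss of probe binding signal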;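 note: His-tagged human IDE residues 42-1019 made in E. coli with 30 nM FL-6b probe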
Target sequence (P14735 42-1019 limits assumed): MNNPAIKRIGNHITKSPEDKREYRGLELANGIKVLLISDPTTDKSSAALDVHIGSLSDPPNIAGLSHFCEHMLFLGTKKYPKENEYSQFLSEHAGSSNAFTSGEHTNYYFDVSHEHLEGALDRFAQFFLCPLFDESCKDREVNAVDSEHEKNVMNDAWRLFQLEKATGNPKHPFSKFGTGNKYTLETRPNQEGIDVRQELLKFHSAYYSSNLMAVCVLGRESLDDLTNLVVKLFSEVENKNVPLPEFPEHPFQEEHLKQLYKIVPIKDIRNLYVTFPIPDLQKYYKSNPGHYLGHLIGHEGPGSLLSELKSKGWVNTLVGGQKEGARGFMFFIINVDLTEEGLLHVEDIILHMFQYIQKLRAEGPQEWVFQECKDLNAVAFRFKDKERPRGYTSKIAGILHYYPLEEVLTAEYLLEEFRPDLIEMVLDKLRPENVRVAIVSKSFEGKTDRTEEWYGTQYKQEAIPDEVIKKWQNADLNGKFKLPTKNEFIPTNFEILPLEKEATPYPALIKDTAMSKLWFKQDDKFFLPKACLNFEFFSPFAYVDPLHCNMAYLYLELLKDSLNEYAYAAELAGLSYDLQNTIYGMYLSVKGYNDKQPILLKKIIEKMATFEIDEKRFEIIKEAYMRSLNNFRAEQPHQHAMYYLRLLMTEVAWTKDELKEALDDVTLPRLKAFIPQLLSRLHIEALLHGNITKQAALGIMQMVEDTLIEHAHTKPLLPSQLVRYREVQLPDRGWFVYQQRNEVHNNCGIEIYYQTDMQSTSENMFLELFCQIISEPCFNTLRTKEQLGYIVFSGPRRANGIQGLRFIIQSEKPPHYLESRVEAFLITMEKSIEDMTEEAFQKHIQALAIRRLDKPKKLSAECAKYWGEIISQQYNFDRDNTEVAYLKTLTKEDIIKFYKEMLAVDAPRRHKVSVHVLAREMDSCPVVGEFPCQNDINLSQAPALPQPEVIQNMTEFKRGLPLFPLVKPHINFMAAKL
Active calls of the source: *; ! = not active in a repeat. The sample as a whole holds a higher share of hits than the screen did.

SMILES	IDE exosite inh
N#C[C@@H]1[C@H](c2ccccc2)[C@H](CO)N1S(=O)(=O)c1ccc(-c2ccccc2)cc1	4.3
COCC(=O)N(C)C[C@H]1[C@H](c2ccc(-c3ccccc3)cc2)[C@H](CO)N1C(C)=O	2.4
CCc1cnc(N2[C@H](C#N)[C@@H](c3ccc(C#CC(C)C)cc3)[C@@H]2CO)s1	2.2
CC(=O)N1CC(=O)N2[C@H](CO)[C@@H](c3ccc(-c4cccc(C(=O)N(C)C)c4)cc3)[C@H]2C1	3.3
O=C(C1CCOCC1)N1CC(=O)N2[C@H](C1)[C@@H](c1ccc(C#CC3CC3)cc1)[C@@H]2CO	-1.1
COc1cccc(-c2ccc([C@H]3[C@H]4CN(S(=O)(=O)c5cccs5)CCCCN4[C@H]3CO)cc2)c1	0.23
CCCNC(=O)N1CC(=O)N2[C@H](CO)[C@@H](c3ccc(-c4ccc(F)cc4)cc3)[C@@H]2C1	0.15
CN1C(=O)c2cc(NC(=O)C3CCOCC3)ccc2OC[C@H]2O[C@H](CC(=O)NCC3CCCCC3)CC[C@@H]21	0.71
C[C@@H](NC(=O)C[C@@H]1C=C[C@H](NC(=O)c2cccnc2)[C@@H](CO)O1)c1ccccc1	-0.72
COc1ccc(C[C@@H]2CCn3nncc3COC[C@@H](c3ccccc3)NC2=O)cc1	0.43
CCC(=O)N(CC)C[C@H]1[C@H](c2ccccc2)[C@@H](CO)N1C(C)=O	0.62
Cc1ccccc1-c1ccc([C@@H]2[C@@H](CO)N3CCCCN(C(=O)Nc4ccc(F)cc4)C[C@H]23)cc1	1.8
CCCC#Cc1ccc([C@H]2[C@H]3CN(C(=O)NC4CCCC4)CCCCN3[C@H]2CO)cc1	-1.2
CCC(=O)N1CCCCN2[C@H](CO)[C@@H](c3ccc(C#Cc4ccccc4)cc3)[C@@H]2C1	-9.2*
COCC(=O)N1CCCCN2[C@H](C1)[C@@H](c1ccc(-c3ccc(OC)cc3)cc1)[C@@H]2CO	1.4
O=C(c1ccncc1)N1CC(=O)N2[C@H](C1)[C@@H](c1ccc(-c3ccccc3F)cc1)[C@@H]2CO	-7.4*
O=S(=O)(c1ccc(F)cc1)N1CCCCN2[C@H](CO)[C@H](c3ccc(-c4ccccc4)cc3)[C@H]2C1	1.4
O=C(Nc1ccccc1F)N1CC(=O)N2[C@H](CO)[C@H](c3ccc(-c4cccnc4)cc3)[C@@H]2C1	-1.3
O=C(C1CCOCC1)N1CC(=O)N2[C@@H](CO)[C@H](c3ccc(-c4ccccc4F)cc3)[C@@H]2C1	-1.1
O=C(c1cccc(F)c1)N1CC(=O)N2[C@H](C1)[C@@H](c1ccc(-c3cccnc3)cc1)[C@@H]2CO	-2.7
COCC#Cc1ccc([C@H]2[C@H]3CN(C(=O)Nc4ccc(F)cc4)CC(=O)N3[C@H]2CO)cc1	3.1
Cc1ccccc1-c1ccc(C2[C@@H]3CN(S(=O)(=O)Cc4ccccc4)C[C@H]2N3)cc1 (stereo partly drawn)	-2.4
CN1C(=O)c2cc(NC(=O)Cc3cccs3)ccc2OC[C@@H]2O[C@@H](CC(=O)NCCc3ccncc3)CC[C@@H]21	-0.088
CS(=O)(=O)N1[C@H](CO)[C@@H](c2ccc(-c3ccccc3F)cc2)[C@@H]1C#N	-3.1*
O=C(C[C@H]1C[C@H]2c3cc(NC(=O)Nc4ccccc4)ccc3O[C@H]2[C@@H](CO)O1)NCc1ccccc1	0.24
SMILES	IDE exosite inh
COCC(=O)N1CC(=O)N2[C@H](CO)[C@@H](c3ccc(C#CC4CC4)cc3)[C@@H]2C1	0.33
CS(=O)(=O)N1CC(=O)N2[C@H](CO)[C@@H](c3ccc(C#CC4CCCC4)cc3)[C@@H]2C1	3.7
C[C@H]1COCn2nncc2CC[C@@H](Cc2ccc(-c3ccccc3)cc2)C(=O)N1	0.24
COc1ccc2c3c([nH]c2c1)[C@H](CO)N(Cc1ccccn1)CC31CN(C(=O)CC2CC2)C1	-0.017
COc1ccc(NC(=O)N2CC(=O)N3[C@H](CO)[C@H](c4ccc(C5=CCCC5)cc4)[C@H]3C2)cc1	0.74
Cc1cccc(-c2ccc([C@@H]3[C@@H](CO)N4CCCCN(C(=O)NC(C)C)C[C@@H]34)cc2)c1	-5.5*
O=C(Cc1ccccn1)N1CC(=O)N2[C@H](CO)[C@@H](c3ccc(C#CC4CC4)cc3)[C@@H]2C1	0.65
OC[C@H]1[C@H](c2ccc(C#Cc3ccccc3F)cc2)[C@H]2CN(Cc3cncnc3)CCCCN21	-5.7*
OC[C@H]1[C@@H](c2ccc(-c3cccc(F)c3)cc2)[C@H]2CN(Cc3cncnc3)CCCCN21	1.4
CN1C(=O)c2cc(NC(=O)Nc3ccccc3Cl)ccc2OC[C@@H]2O[C@@H](CC(=O)NCCCN3CCOCC3)CC[C@H]21	-1
Cc1ccccc1-c1ccc([C@H]2[C@H]3CN(C(=O)Nc4ccc(F)cc4)CCCCN3[C@H]2CO)cc1	3.4
